High-throughput results deposited in PubChem BioAssay by National Center for Advancing Translational Sciences (NCATS).
TDP1 block = inhibitors of human tyrosyl-DNA phosphodiesterase TDP1 | AID 485290 | actives 0.28% (n = 350,000) | recombinant TDP1, AlphaScreen DNA substrate cleavage | Potency, µM (highest dose often 130 µM), for inactives: at the highest dose activity change, negative = inhibition, actives largely listed as inhibitors | Q9NUW8; also: potency is read from the fitted curve at half-maximal effect; % is scaled to controls: 0 for no effect and ±100 for the full control effect; nearly all actives have a fitted effect of over 40% in size
Target sequence (Q9NUW8 whole entry, looked up): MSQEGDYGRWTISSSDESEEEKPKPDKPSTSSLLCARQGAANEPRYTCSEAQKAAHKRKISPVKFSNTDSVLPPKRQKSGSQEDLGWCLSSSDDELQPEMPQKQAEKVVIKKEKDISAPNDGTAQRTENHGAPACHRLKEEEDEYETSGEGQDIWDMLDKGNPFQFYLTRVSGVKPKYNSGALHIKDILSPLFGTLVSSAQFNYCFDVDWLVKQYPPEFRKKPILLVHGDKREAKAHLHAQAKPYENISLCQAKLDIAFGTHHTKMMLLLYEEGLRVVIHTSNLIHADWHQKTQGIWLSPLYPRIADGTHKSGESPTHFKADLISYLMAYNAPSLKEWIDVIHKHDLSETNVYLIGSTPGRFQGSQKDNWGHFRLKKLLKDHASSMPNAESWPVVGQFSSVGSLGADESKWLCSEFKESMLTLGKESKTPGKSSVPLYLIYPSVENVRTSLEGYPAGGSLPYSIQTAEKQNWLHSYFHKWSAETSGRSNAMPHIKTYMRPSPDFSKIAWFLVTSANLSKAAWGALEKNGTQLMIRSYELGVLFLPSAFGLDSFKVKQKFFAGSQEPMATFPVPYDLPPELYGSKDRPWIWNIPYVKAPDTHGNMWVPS
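Here, a 5' biotin and 3' phosphotyrosine-FITC DNA oligonucleotide reports Tdp1 activity: intact substrate bridges AlphaScreen beads, while cleavage leaves a 3' phosphate and drops signal. All incubations at room temperature.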
TDP1 cell CPT = growth inhibition of DT40 Tdp1-/-;hTDP1 cells with camptothecin (screen for TDP1 inhibitors) | chicken DT40 Tdp1-/-;hTDP1 cells + 20 nM CPT, ATP luminescence, 48 h | Potency, µM (titrated, usually from 46.2 µM), for the others: at the top dose activity change, negative = growth inhibition, most hits filed as inhibitors | actives 12% (n = 420,000); also: potency is read from the fitted curve at half-maximal effect; % is scaled to controls: 0 for no effect and ±100 for the full control effect; nearly all actives have a fitted effect of over 55% in size
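Chicken DT40 Tdp1-/- cells complemented with human TDP1, 400 cells/well, exposed to compounds plus 20 nM camptothecin for at least 48 h at 37 C; viability read as ATP content by CellTiter-Glo luminescence.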
DT40 TDP1 no CPT = qHTS for Inhibitors of human tyrosyl-DNA phosphodiesterase 1 (TDP1): qHTS in cells in absence of CPT; DT40 Tdp1-/- hTDP1 cells, no CPT, ATP luminescence, 48 h; Potency, µM (titrated, usually from 46.2 µM), for inactives: top-dose activity change, negative = growth inhibition, hits mostly inhibitors; actives 15% (n = 420,000); also: potency is read from the fitted curve at half-maximal effect; % is scaled to controls: 0 for no effect and ±100 for the full control effect; nearly all actives have a fitted effect of over 55% in size
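A cellular qHTS used chicken DT40 cells lacking endogenous Tdp1 but carrying stably transfected human TDP1. Compounds were applied without camptothecin, and cell growth kinetics were judged by ATP-dependent luminescence after ≥48 hr.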
IL-1B inflam inh = blocks inflammasome-driven IL-1 beta release; THP-1 LPS/ATP IL-1B secretion, AlphaLISA, 16 h; stronger effect = lower value; activity change, % at 57.5 µM; actives 4.7% (n = 360,000); in the data active = activity change below about -50%; inconclusive = mostly about -30% to -49%; also: % is scaled to controls: 0 for no effect and ±100 for the full control effect
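Secreted IL-1B measured by AlphaLISA bead assay after 16 h compound exposure of THP-1 cells; compounds (final up to 57.5 uM) added 1 h before LPS (250 ng/mL) and ATP (1.25 mM) stimulation; lower signal means less secretion.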
TGFb inhibitor = inhibitors of TGF-b signaling; actives 1.2% (n = 410,000); AID 588855; HepG2 CAGA-GFP TGF-b/SMAD3 reporter, GFP fluorescence, 18 h; TGF-beta stimulated, 500 pg/mL final; Potency, µM (top dose mostly 46.1 µM), without a hit: at the top dose activity, negative = inhibition, most hits filed as inhibitors; also: potency is read from the fitted curve at half-maximal effect; % is scaled to controls: 0 for no effect and ±100 for the full control effect; nearly all actives have a fitted effect of over 65% in size
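TGF-beta reporter screen: HEPG2 CAGA-GFP, 1% FBS, 500 pg/mL TGF-beta final, 18 h; per-cell GFP summed per well; curves fitted and categorized by class.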
HepG2 tox-1 = HepG2 cytotoxicity, counter-screen for TGF-b inhibitors | HepG2 CAGA-GFP viability, ATP luminescence, 18 h | Potency, µM (titrated, usually from 46.1 µM), without a hit: top-dose activity change, negative = cytotoxicity, hits mostly cytotoxic | actives 0.76% (n = 410,000); also: potency is read from the fitted curve at half-maximal effect
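CellTiter-Glo luminescence gave cytotoxicity after 18 hours at 37 degrees C. The cells were HepG2 CAGA-GFP in 1% FBS DMEM, stimulated with 500 pg/mL TGF-beta after compound addition. %Activity was normalised to no-cell wells (complete cell-killing) and DMSO (no toxicity), and curves were fitted and classified.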
TGFb confirm = confirmation of TGF-b signaling inhibitors in HepG2 reporter cells. shares compounds with TGFb inhibitor. HepG2 CAGA-GFP TGF-b reporter, GFP fluorescence, 18 h; cells stimulated with TGF-beta, 500 pg/mL. Potency, µM (highest dose often 46.1 µM), without a hit: at the highest dose activity, negative = inhibition, actives largely listed as inhibitors. actives 63% (n = 1,600); also: potency is read from the fitted curve at half-maximal effect; % is scaled to controls: 0 for no effect and ±100 for the full control effect; nearly all actives have a fitted effect of over 65% in size
HepG2 tox-2 = counter-screen for TGF-b inhibitors: cytotoxicity in HepG2 cells | shares compounds with TGFb inhibitor | HepG2 CAGA-GFP viability, ATP luminescence, 18 h; cells stimulated with TGF-beta, 500 pg/mL | AID 720535 | Potency, µM (titrated, usually from 46.1 µM), inactives show at the highest dose activity, negative = cytotoxicity, hits mostly inhibitors | actives 27% (n = 1,600); also: potency is read from the fitted curve at half-maximal effect; % is scaled to controls: 0 for no effect and ±100 for the full control effect; nearly all actives have a fitted effect of over 70% in size
CCL64 TGFb inh = TGF-b inhibition, CCL64 orthogonal assay | shares compounds with TGFb inhibitor | CCL64 CAGA-GFP reporter, TGF-b stimulated, GFP fluorescence, 18 h | Potency, µM (doses to about 46.1 µM), without a hit: top-dose activity, negative = inhibition, actives largely listed as inhibitors | actives 41% (n = 1,600) | AID 720536; also: potency is read from the fitted curve at half-maximal effect; nearly all actives have a fitted effect of over 65% in size
TGFb COP inh = validation of TGF-b inhibitors in HepG2 COP promoter reporter; HepG2 COP-GFP TGF-b reporter, GFP fluorescence, 18 h; cells stimulated by added recombinant TGF-beta; shares compounds with TGFb inhibitor; Potency, µM (titrated, usually from 46.1 µM), for inactives: at the top dose activity, negative = inhibition, hits mostly inhibitors; actives 3% (n = 1,600); AID 720537; also: potency is read from the fitted curve at half-maximal effect; nearly all actives have a fitted effect of over 70% in size
* hit, by the source's call; [ ] = dose if it differs, or a comment. Rows were chosen to be rich in hits. Some 18% of all compounds tested hit in one or more screens of this group. Unless noted, calls follow the shape of the dose curve; as a rule, active = well fitted curve in the direction sought with a large enough effect; inconclusive = small, poorly fitted or top-dose-only effect, or another doubt; inactive = no such curve, though single readings can be large; an effect the other way counts as inactive or inconclusive.

Results for CSCC[C@H](NC(=O)[C@H](CC(C)C)NC(=O)[C@@H]1CCCN1C(=O)[C@H](Cc1ccccc1)NC(=O)[C@H](Cc1ccccc1)NC(=O)[C@@H]1CCC(=O)N1)C(N)=O ?
TDP1 block: 7%

What do the screens show for `C[C@]12c3[nH]c4cc(-c5ccco5)ccc4c3CCN1C(=O)[C@@H](CC(=O)NCCC1=CCCCC1)C[C@@H]2C(=O)N1CCOCC1`?
TDP1 block: 6%[56.1 µM]; TDP1 cell CPT: 16µM*; DT40 TDP1 no CPT: 21µM*; IL-1B inflam inh: 0; TGFb inhibitor: 11µM*; HepG2 tox-1: 3%; TGFb confirm: inconclusive; HepG2 tox-2: inconclusive; CCL64 TGFb inh: inconclusive; TGFb COP inh: 50%

What do the screens show for `O=C(NC1CCCCC1)OC1CC2CC1[C@H]1CCCCN1C2=O` (some centres undefined)?
TDP1 cell CPT: 5%; DT40 TDP1 no CPT: -12%; IL-1B inflam inh: 20

How did O=C(N/N=C/c1ccc(OC(F)F)cc1)c1ccc(CSc2nc3ccccc3[nH]2)cc1 do in these assays?
TDP1 block: 2%; TDP1 cell CPT: inconclusive; DT40 TDP1 no CPT: inconclusive; IL-1B inflam inh: 0; TGFb inhibitor: -25%; HepG2 tox-1: 1%

Results for COc1cc(OC)c2c(-c3cccc(-c4ccc(NC(C)=O)cc4)c3)cc(=O)oc2c1 ?
TDP1 block: 0%[56.1 µM]; TDP1 cell CPT: 4.1µM*; DT40 TDP1 no CPT: 5.8µM*; IL-1B inflam inh: 84; TGFb inhibitor: 4.5µM*; HepG2 tox-1: -13%; TGFb confirm: 1.6µM*; HepG2 tox-2: -14%; CCL64 TGFb inh: 2.1µM*; TGFb COP inh: 13%

Results for O=C(Nc1cccc(C(F)(F)F)c1)C1Cc2c(-c3ccc(Cl)cc3)ccnc2O1 (centres undefined) ?
TDP1 cell CPT: inconclusive; DT40 TDP1 no CPT: inconclusive; IL-1B inflam inh: -4; TGFb inhibitor: 8.9µM*; HepG2 tox-1: -62%; TGFb confirm: inconclusive; HepG2 tox-2: inconclusive; CCL64 TGFb inh: inconclusive; TGFb COP inh: 38%

How did CC(=O)c1c(C(C)=O)c(C)n(NC(=O)c2ccccc2Cl)c1C do in these assays?
TDP1 block: 0%; TDP1 cell CPT: -25%; DT40 TDP1 no CPT: -13%; IL-1B inflam inh: 7; TGFb inhibitor: 29%; HepG2 tox-1: 4%

Results for CCN1C(=O)c2ccccc2C1Nc1ccc(OCCN2CCCCC2)cc1 (centres undefined) ?
TDP1 cell CPT: -7%; DT40 TDP1 no CPT: -29%

Results for O=C(C[C@@H]1CC[C@H](NC(=O)Nc2ccc(F)cc2)[C@@H](CO)O1)NCc1cccc(F)c1 ?
TDP1 cell CPT: -25%; DT40 TDP1 no CPT: -26%; IL-1B inflam inh: 17

What do the screens show for `CC[C@]12c3[nH]c4cc(-c5ccco5)ccc4c3CCN1C(=O)[C@@H](CC(=O)NCC13CC4CC(CC(C4)C1)C3)C[C@@H]2C(=O)N1CCN(C(=O)c2ccco2)CC1`?
TDP1 block: 0%[56.1 µM]; TDP1 cell CPT: 9.2µM*; DT40 TDP1 no CPT: 21µM*; IL-1B inflam inh: -54*; TGFb inhibitor: 13µM*; HepG2 tox-1: 0%; TGFb confirm: inconclusive; HepG2 tox-2: -20%; CCL64 TGFb inh: inconclusive; TGFb COP inh: 28%

What do the screens show for `CCCC(C)NC(=O)Cc1ccc(S(=O)(=O)N2CCOCC2)s1` (centres undefined)?
TDP1 block: 0%; TDP1 cell CPT: -13%; DT40 TDP1 no CPT: -1%; IL-1B inflam inh: 33; TGFb inhibitor: -4%; HepG2 tox-1: 0%

Results for Cc1noc(C)c1COc1ccccc1C(=O)N(C)Cc1ccc(C(C)(C)C)cc1 ?
TDP1 block: 3%; TDP1 cell CPT: 7.3µM*; DT40 TDP1 no CPT: 6.5µM*; IL-1B inflam inh: 54; TGFb inhibitor: 11µM*; HepG2 tox-1: -26%; TGFb confirm: 16µM*; HepG2 tox-2: inconclusive; CCL64 TGFb inh: inconclusive; TGFb COP inh: 44%

How did Nc1ccccc1SCC(O)Cn1ccc2ccccc21 (centres undefined) do in these assays?
TDP1 cell CPT: 7%; DT40 TDP1 no CPT: -22%; IL-1B inflam inh: -24; TGFb inhibitor: 3%; HepG2 tox-1: -3%
